Data as given in PubChem BioAssay (Tox21).
Records with an inconclusive call do not appear. A number with no mark means an inactive call. The source made the active and inactive calls. Calls follow the shape of the dose curve; as a rule, active = well fitted curve in the direction sought with a large enough effect in the repeat runs; inconclusive = weak or mixed curves; inactive = no such curve, though single readings can be large; an effect the other way counts as inactive or inconclusive.

Target: Voltage-gated inwardly rectifying potassium channel KCNH2 (Homo sapiens) (UniProt Q12809)
Sequence (Q12809 whole entry, looked up): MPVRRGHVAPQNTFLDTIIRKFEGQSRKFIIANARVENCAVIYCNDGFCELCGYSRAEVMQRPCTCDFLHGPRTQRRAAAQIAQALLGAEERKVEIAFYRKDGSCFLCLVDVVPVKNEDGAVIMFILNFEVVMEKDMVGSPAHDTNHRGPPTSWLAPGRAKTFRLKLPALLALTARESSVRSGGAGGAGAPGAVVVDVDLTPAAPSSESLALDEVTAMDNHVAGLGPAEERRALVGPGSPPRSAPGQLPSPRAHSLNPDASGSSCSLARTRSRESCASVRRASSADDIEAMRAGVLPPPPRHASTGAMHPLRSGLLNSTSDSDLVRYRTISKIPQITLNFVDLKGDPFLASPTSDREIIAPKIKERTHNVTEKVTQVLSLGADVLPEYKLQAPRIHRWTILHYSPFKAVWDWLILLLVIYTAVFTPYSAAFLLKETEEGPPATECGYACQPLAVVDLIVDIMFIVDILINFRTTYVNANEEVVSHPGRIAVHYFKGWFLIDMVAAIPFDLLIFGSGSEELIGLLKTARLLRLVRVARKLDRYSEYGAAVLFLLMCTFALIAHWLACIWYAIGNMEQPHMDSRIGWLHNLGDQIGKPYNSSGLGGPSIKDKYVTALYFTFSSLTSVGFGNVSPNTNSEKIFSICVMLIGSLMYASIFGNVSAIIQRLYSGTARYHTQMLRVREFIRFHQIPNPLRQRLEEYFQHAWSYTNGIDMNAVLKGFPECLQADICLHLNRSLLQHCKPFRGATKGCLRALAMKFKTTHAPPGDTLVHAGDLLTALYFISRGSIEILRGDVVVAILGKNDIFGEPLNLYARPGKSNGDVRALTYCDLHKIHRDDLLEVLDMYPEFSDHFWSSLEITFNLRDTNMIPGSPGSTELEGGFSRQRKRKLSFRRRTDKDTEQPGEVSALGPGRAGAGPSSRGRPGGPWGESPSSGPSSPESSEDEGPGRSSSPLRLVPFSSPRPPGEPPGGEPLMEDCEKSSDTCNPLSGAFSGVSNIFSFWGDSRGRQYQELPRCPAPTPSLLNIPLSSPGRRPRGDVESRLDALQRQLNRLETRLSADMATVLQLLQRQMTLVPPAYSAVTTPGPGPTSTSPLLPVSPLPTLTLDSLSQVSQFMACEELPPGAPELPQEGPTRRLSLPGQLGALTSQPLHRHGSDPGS
Assay: Human Ether-a-go-go-Related Gene (hERG) channel small molecule antagonists: fluorescence cell-based qHTS assay (AID 1671200);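 also: hERG-expressing U2OS cells given a thallium stimulus after FluxOR II dye loading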
Conditions: hERG-U2OS cells, FluxOR thallium flux fluorescence; series mostly up to 76.8 µM; activity change, negative = inhibition: at the top concentration
Method in brief: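 Quantitative HTS in hERG-U2OS cells: thallium entry through the channel reports activity, read as continuous 480/540 nm fluorescence over 2 min after stimulus addition.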
% is scaled to controls: 0 for no effect and ±100 for the full control effect.
Also: nearly all actives have a fitted effect of over 50% in size.

SMILES | activity change, negative = inhibition
CC1(CO)CN(c2ccccc2)NC1=O (stereo unspecified) | 10.3%
N#Cc1ccc(C(=O)O)cc1 | -8.75%
COc1ccc(C2CNC(=O)C2)cc1OC1CCCC1 (stereo unspecified) | -0.531% [at 35.3 µM]
C=Cc1ccccn1 | -2.5%
O=C1c2ccccc2C(=O)C1c1ccccc1 | 0.456% [at 35.3 µM]
CCC(CC)CO | -0.867%
CCCCCCCCC(=O)Cl | 0.516%
CCCCNC1CC(C)(C)NC(C)(C)C1 | -10.4%
O=C(O)Cc1ccc(Cl)cc1Cl | 0.841%
C[C@H](CCC(=O)O)[C@H]1CC[C@H]2[C@@H]3C(=O)C[C@@H]4CC(=O)CC[C@]4(C)[C@H]3CC(=O)[C@]12C | 4.98% [at 35.3 µM]
CC(COC(C)(C)C)OCCCO (stereo unspecified) | 1.16%
CCOc1cc([N+](=O)[O-])c(OCC)cc1N1CCOCC1 | -0.232%
CCCCCOC(=O)CCC | 4.53%
OCCCCC(O)CO (stereo unspecified) | -0.186%
CC(C)=CCOC(=O)c1ccccc1 | -0.118%
CC(=O)Nc1ccc(S(=O)(=O)Cl)cc1 | -1.32%
c1ccc2nccnc2c1 | 4.93%
CC(C)CCCCOC(=O)c1ccccc1C(=O)OCCCCC(C)C | -4.85%

SMILES | activity change, negative = inhibition
C[C@@H](O)[C@H]1C(=O)N2C(C(=O)O)=C(SCCN=CN)C[C@H]12 | 1.57% [at 35.3 µM]
C[C@@H](Oc1ccc(CNC(=O)c2cccnc2Oc2ccc3c(c2)OCO3)c(F)c1)C(=O)O | 2.09%
COc1ccc2c(c1OC)C(=O)O[C@@H]2[C@H]1c2c(cc3c(c2OC)OCO3)CCN1C | -11.4% [at 35.3 µM]
CO[C@@H]1[C@@H](OC(N)=O)[C@@H](O)[C@H](Oc2ccc3c(O)c(NC(=O)c4ccc(O)c(CC=C(C)C)c4)c(=O)oc3c2C)OC1(C)C | -0.0643% [at 35.3 µM]
C=COCCOCCOCCOC=C | -1.85%
C=C(C)C(=O)OCc1ccccc1 | 2.55%
CC1=CCC(C(C)C)=CC1 | -3.45%
Cc1ccc2c(c1)OCC(=O)CO2 | 4.58%
CCC(C=O)CC | 4.66%
FC(F)(F)c1ccccc1-n1ccnc1 | 0.523% [at 35.3 µM]
CC(=O)N[C@@H](CCC(=O)O)C(=O)O | -0.411% [at 35.3 µM]
O=C(OCC(O)CO)c1ccccc1Nc1ccnc2c(C(F)(F)F)cccc12 (stereo unspecified) | -15.7% [at 35.3 µM]
CC(C)(C)c1cc(CCC(=O)NN)cc(C(C)(C)C)c1O | -20.1%
O=S(O)(O)=S | -2.48% [at 6.97 µM]
CCCC(=O)C(C)=O | 12.2%
Nc1ccc2cc(S(=O)(=O)O)cc(O)c2c1 | 0.841%
CN(C)C(=O)CNC(=O)Cc1ccccc1 | -2.07% [at 35.3 µM]

Target: Cytochrome P450 3A4 (Homo sapiens) (UniProt P08684)
Sequence (P08684 whole entry, looked up): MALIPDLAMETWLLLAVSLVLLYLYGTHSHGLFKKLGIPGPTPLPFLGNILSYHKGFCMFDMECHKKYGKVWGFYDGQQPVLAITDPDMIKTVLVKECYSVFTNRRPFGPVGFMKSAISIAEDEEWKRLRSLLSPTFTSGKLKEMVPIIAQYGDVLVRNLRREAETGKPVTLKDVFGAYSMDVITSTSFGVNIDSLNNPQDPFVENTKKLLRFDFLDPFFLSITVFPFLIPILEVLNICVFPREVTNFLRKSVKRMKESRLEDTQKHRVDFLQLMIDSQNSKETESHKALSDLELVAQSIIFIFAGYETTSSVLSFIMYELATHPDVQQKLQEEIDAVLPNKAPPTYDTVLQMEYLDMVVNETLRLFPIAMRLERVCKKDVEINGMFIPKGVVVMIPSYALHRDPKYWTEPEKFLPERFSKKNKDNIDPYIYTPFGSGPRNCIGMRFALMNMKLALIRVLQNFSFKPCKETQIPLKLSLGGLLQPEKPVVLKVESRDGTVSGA
Assay: Cytochrome P450 Family 3 Subfamily A Member 4 (CYP3A4) small molecule antagonists: luciferase reporter qHTS assay (AID 1671201); also: potency is read from the fitted curve at half-maximal effect
Conditions: P450-Glo CYP3A4 enzyme, luciferin luminescence, 1 h; series mostly up to 115 µM; activity change, negative = inhibition: at the top concentration
Method in brief: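 Inhibition of CYP3A4 is measured as loss of light: the enzyme converts a proluciferin substrate to luciferin, detected luminescently. Reaction ran 1 h at room temperature with NADPH regeneration after a 10 min compound preincubation.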

SMILES | Potency | activity change, negative = inhibition
CC1(CO)CN(c2ccccc2)NC1=O (stereo unspecified) | 31.7 µM (active) | 
N#Cc1ccc(C(=O)O)cc1 |  | 11.1%
COc1ccc(C2CNC(=O)C2)cc1OC1CCCC1 (stereo unspecified) |  | -20.6% [at 52.9 µM]
CC(=O)c1sc(C)nc1C |  | 7.54%
C=Cc1ccccn1 |  | 4.66%
O=C1c2ccccc2C(=O)C1c1ccccc1 |  | 2.97% [at 52.9 µM]
CCC(CC)CO |  | 0.847%
CCCCCCCCC(=O)Cl |  | -4.45%
O=C(O)Cc1cn(-c2ccccc2)nc1-c1ccc(Cl)cc1 |  | 18.8% [at 52.9 µM]
CCCCNC1CC(C)(C)NC(C)(C)C1 |  | -18.7%
O=C(O)Cc1ccc(Cl)cc1Cl |  | 0.745%
C[C@H](CCC(=O)O)[C@H]1CC[C@H]2[C@@H]3C(=O)C[C@@H]4CC(=O)CC[C@]4(C)[C@H]3CC(=O)[C@]12C |  | -13.2% [at 52.9 µM]
CC(COC(C)(C)C)OCCCO (stereo unspecified) |  | 9.27%
CCOc1cc([N+](=O)[O-])c(OCC)cc1N1CCOCC1 |  | -25.4%
CCCCCOC(=O)CCC |  | 0.458%
OCCCCC(O)CO (stereo unspecified) |  | -1.49%

SMILES | Potency | activity change, negative = inhibition
CC(C)=CCOC(=O)c1ccccc1 |  | 22.7%
CC(=O)Nc1ccc(S(=O)(=O)Cl)cc1 |  | 4.31%
c1ccc2nccnc2c1 |  | 0.731%
C[C@@H](O)[C@H]1C(=O)N2C(C(=O)O)=C(SCCN=CN)C[C@H]12 |  | 2.26% [at 52.9 µM]
CO[C@@H]1[C@@H](OC(N)=O)[C@@H](O)[C@H](Oc2ccc3c(O)c(NC(=O)c4ccc(O)c(CC=C(C)C)c4)c(=O)oc3c2C)OC1(C)C |  | 2.54% [at 52.9 µM]
C=COCCOCCOCCOC=C |  | -2.2%
C=C(C)C(=O)OCc1ccccc1 |  | 1.57%
CC1=CCC(C(C)C)=CC1 |  | -19.7%
Cc1ccc2c(c1)OCC(=O)CO2 |  | 4.07%
CCC(C=O)CC |  | 10.1%
CC(=O)N[C@@H](CCC(=O)O)C(=O)O |  | 1.5% [at 52.9 µM]
CC(C)(C)c1cc(CCC(=O)NN)cc(C(C)(C)C)c1O | 0.159 µM (active) | 
O=S(O)(O)=S |  | 0.412% [at 10.5 µM]
Nc1ccc2cc(S(=O)(=O)O)cc(O)c2c1 |  | 1.24%
CN(C)C(=O)CNC(=O)Cc1ccccc1 |  | 3.99% [at 52.9 µM]
